# Screens from PubChem.
# A selection: hits, their analogues and other compounds. The true share with any hit is near 27%.
# CYP2C9 inh = human CYP2C9 inhibition; CYP2C9 Supersomes, luciferin-H conversion, luminescence; inhibition, % at 5 µM; 20% of 96,000 active; AID 777;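 active = blocking of liver enzyme CYP2C9 beyond about 50% at 5 µM, limit read from the data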
# CYP2C9 activ = activators of human CYP2C9 | AID 1024 | activation factor at 5 µM | 1.4% of 96,000 active | recombinant CYP2C9, luciferin-H conversion, luminescence; stronger effect = higher value; factor 1 = untreated enzyme, 0 = blocked | P11712;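 active = activation factor of 2 or more for CYP2C9 at a 5 µM dose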;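 note: 0 = sulfaphenazole-blocked wells and 1 = vehicle-only wells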
# CYP2C19 activ = cytochrome P450 2C19 (human) activation | recombinant CYP2C19, luciferin-H EGE luminescence; stronger effect = higher value; 0 = fully inhibited enzyme, 1 = untreated enzyme | activation factor at 5 µM | 96,000 tested, under 10 active | AID 1025;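 active = activation factor of at least 2 at 5 µM in the primary screen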;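 note: 0 = wells with 2.5 mM tranylcypromine and 1 = vehicle-only wells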
# Cav32 inh = inhibitors of human Cav3.2 T-type calcium channel; B-score at 10 µM; O95180; Cav3.2-expressing cells, Fluo-4 calcium fluorescence FDSS; stronger effect = lower value; AID 449739; 4% of 100,000 active;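 active = single-dose well whose peak fluorescence ratio is a statistical outlier from its plate by either plate-standardised score or position-corrected B-score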
# CYP2C19 inh = blocks human cytochrome P450 2C19; CYP2C19 Supersomes, luciferin-H EGE luminescence, 30 min; inhibition, % at 5 µM; 21% of 96,000 active;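 active = CYP2C19 inhibition above a set limit at 5 µM in the primary screen, cut at about 50% in these data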;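 note: plate controls were negative control wells for no effect and 2.5 mM tranylcypromine positive control for full effect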
# Starred values were filed as active, the others as inactive; · = no result given.
SMILES,CYP2C9 inh,CYP2C9 activ,CYP2C19 activ,Cav32 inh,CYP2C19 inh
O=C(Nc1ccc2c(c1)OCCO2)C1CCCN1S(=O)(=O)c1ccc(Cl)cc1 (stereo unspecified),96*,0,0.1,-0.5,88*
CC(C)C(=O)Nc1ccc(C(=O)NNC(=O)CCCOc2ccc(Cl)cc2Cl)cc1,40,0.6,0.9,-0.094,7
COc1cccc(C2CC(c3ccccc3OC)n3nc(N)nc3N2)c1 (stereo unspecified),11,0.9,0.4,0.26,63*
CCN1C(=O)N[C@@H](CCc2ccccc2)[C@H](C(C)=O)[C@H]1C,·,·,·,0.75,·
CCSc1nc(C)c(C(C)=O)cc1C#N,10,0.9,0.7,-2.3,26
O=C(NCCCN1CCCC1=O)c1cc(=O)c2ccccc2o1,-1,1,1,-1.2,5
Cc1nn(S(=O)(=O)c2ccccc2)c(C)c1Sc1ccc([N+](=O)[O-])cc1,36,0.6,0.4,-3,62*
CC(NC(=O)/C(C#N)=C/c1cn[nH]c1-c1ccccc1)c1ccccc1 (stereo unspecified),29,0.7,0.6,-3.6,39
CCCc1sc(N)nc1-c1ccc(C)cc1,·,·,·,-1,·
COc1ccc(-c2nnc(SCC(=O)c3[nH]c(C)c(C(C)=O)c3C)o2)cc1,36,0.6,0.4,-1.7,63*
Cc1nn(C)c(C)c1CN(C)C(=O)CCCC(=O)O,·,·,·,0.59,·
Cc1ccccc1-c1cc(C(=O)Nc2sc(C(=O)OC(C)C)c(C)c2C#N)c2ccccc2n1,85*,0.2,0.6,-3.2,44
O=C(c1ccc(Cn2cc(Br)cn2)o1)N1N=C(C(F)F)CC1(O)C(F)F (stereo unspecified),93*,0.1,0.3,-0.21,74*
Cc1ccc(C(=O)N2CCN(c3cccc(Cl)c3)CC2)cc1C,-32,1.3,0.3,-2.1,71*
Cc1ccc(NC(=O)Cn2cccc2)cc1Cl,4,1,0.5,0.00023,52*
CCN(c1ccc(C)c(C)c1)S(=O)(=O)c1c(C)[nH]c(=O)[nH]c1=O,-25,1.3,0.9,0.87,6
O=C(COC(=O)c1ccccc1NC(=O)c1ccco1)NCC1CCCCC1,95*,0.1,0.2,-0.92,79*
COc1cccc(N(CC(=O)Nc2ccc3c(c2)OCO3)S(=O)(=O)c2ccccc2)c1,71*,0.3,0.9,1.1,7
Cc1cccc(C)c1NC(=O)CSc1nnc(-c2ccncc2)n1Cc1ccco1,67*,0.3,0.3,1.2,73*
O=C(Cn1cc([N+](=O)[O-])cn1)N1N=C(C(F)F)CC1(O)C(F)F (stereo unspecified),·,·,·,0.007,·
COc1cccc(OC)c1C(=O)n1nc(C)cc1C,-23,1.2,1,0.075,2
CCN1C(=O)c2ccccc2S(=O)c2ccc(C(=O)NC3CC3)cc21 (stereo unspecified),4,1,1,0.09,2
O=S(=O)(Nc1nc2ccccc2nc1N1CCN(c2ccccn2)CC1)c1ccc(Cl)cc1,100*,0,0.7,-4.7*,34
COc1ccc(S(=O)(=O)N2CCC(C(=O)Nc3c(F)cccc3F)CC2)cc1,6,0.9,1,0.91,-1
COC(=O)c1ccsc1NC(=O)CN1C(=O)CCC1=O,·,·,·,0.7,·
SMILES,CYP2C9 inh,CYP2C9 activ,CYP2C19 activ,Cav32 inh,CYP2C19 inh
Cc1cc2c(nc1C)CCCN2C[C@@H](C)O/N=C1/[C@H]2CCn3c(=O)n(-c4ccccc4)c(=O)n3[C@H]2[C@H](O)[C@@H]2O[C@H]12,·,·,·,-0.49,·
COc1cccc(NC(=O)Cn2cc3c(n2)CCCCC3)c1,6,0.9,0.9,-1.6,10
Cc1ccc(NC(=O)COc2ccc3oc4c(c3c2)CCCC4)nc1,55*,0.4,0.7,0.62,31
O=C1OCCN1C(=O)[C@H]1[C@H](c2ccc([N+](=O)[O-])cc2)C(c2cccc(Cl)c2)=NN1c1ccccc1,·,·,·,-1.5,·
COc1ccc(NC(=S)NCCSc2ccc(C)cc2)c(OC)c1,·,·,·,-6.5*,·
CC(C)=CCC(C)(C)CNC(=O)NC1CCCCC1,·,·,·,-0.71,·
COc1ccc(C(=O)NNC(=S)NC(=O)c2ccco2)cc1,45,0.5,1,-5.5*,-2
Cc1oc(-c2ccc(Cl)cc2)nc1CN1CCCC(C(=O)NCc2ccccn2)C1 (stereo unspecified),18,0.8,0.9,0.7,15
O=C1NC(=O)/C(=C\c2ccccc2Oc2ccc(F)c(F)c2)S1,85*,0.2,0.9,·,13
COc1ccccc1NC(=O)c1csc2c1CCCC2,-144,2.4*,0.6,-2,38
COc1cccc(C2=NOC(C(=O)Nc3ccccc3SC)C2)c1 (stereo unspecified),-147,2.5*,0.4,-0.39,63*
CCN(Cc1ccccc1)C(=O)c1ccccc1C,1,1,0.4,0.066,56*
O=S(=O)(c1ccccc1)c1cnc(-c2cccnc2)nc1-c1ccc(Cl)c(Cl)c1,64*,0.4,0.3,0.013,72*
CC(C)[C@H](NC(=O)c1ccco1)C(=O)OCC(=O)N1CCc2ccccc21,87*,0.1,0.6,0.46,41
Cc1ccc(NC(=O)C2CCN(S(C)(=O)=O)CC2)cc1C,10,0.9,0.8,0.11,17
O=C(CN1CCN(S(=O)(=O)c2ccc(Cl)cc2)CC1)Nc1ccc2c(c1)OCCO2,14,0.9,0.6,-0.72,42
COc1ccccc1NC(=O)N1CCc2[nH]c3ccc(F)cc3c2C1,-30,1.3,0.3,-4.2*,67*
COc1ccc(NC(=O)c2oc3ccccc3c2NC(=O)c2ccc3c(c2)OCO3)cc1,55*,0.5,0.6,-1.1,36
O=C(NCC(=O)N(Cc1ccccc1)C(C(=O)NC1CCCC1)c1ccncc1)c1ccco1 (stereo unspecified),·,·,·,-0.0046,·
Cc1cc(NC(=O)CCC(=O)N(Cc2cccs2)C(C(=O)NC2CCCC2)c2ccncc2)no1 (stereo unspecified),84*,0.2,0.3,0.82,69*
CC(=O)OC(C(=O)Nc1ccccc1)C(C)S(=O)(=O)c1ccccc1 (stereo unspecified),32,0.7,0.3,-0.39,65*
Cc1ccc2nc(CCc3nc4ccc(C)cc4o3)oc2c1,1,1,0.9,-0.2,8
FC(F)(F)c1cnc(Oc2ccccc2-c2nnco2)c(Cl)c1,23,0.8,0,-0.55,95*
CCCC12CN3CC(C)(CN(C1)C3c1ccc3c(c1)OCO3)C2=O (stereo unspecified),-25,1.3,0.3,-0.35,73*
CCc1ccccc1NC(=O)Cn1nnc(-c2cccnc2)n1,15,0.9,0,0.16,96*
COc1ccc(-c2nc(C#N)c(NCc3ccccc3Cl)o2)cc1,-11,1.1,1.2,0.82,-19
CN(C)c1nc(OCCOC(=O)c2ccccc2)nc(N(C)C)n1,70*,0.3,0,-1.2,99*
